According to the supplement of paper PMC11732987, “Enantioselective OTUD7B fragment discovery through chemoproteomics screening and high-throughput optimisation” (Communications Chemistry, 2025):

Key:
Assay in all cases: log2 ratio of Biotin-Ahx-Ub-VS probe labelling (fragment/DMSO); higher = less target engagement (more negative = stronger competition), active = hit call of the paper (q ≤ 0.05, log2 ratio ≤ -1)
Conditions in all cases: compound concentration: 200 uM; treatment time: 3 h
OTUD6B = molecular target: T1, OTUD6B (UniProt Q8N6M0)
T1 sequence (whole entry): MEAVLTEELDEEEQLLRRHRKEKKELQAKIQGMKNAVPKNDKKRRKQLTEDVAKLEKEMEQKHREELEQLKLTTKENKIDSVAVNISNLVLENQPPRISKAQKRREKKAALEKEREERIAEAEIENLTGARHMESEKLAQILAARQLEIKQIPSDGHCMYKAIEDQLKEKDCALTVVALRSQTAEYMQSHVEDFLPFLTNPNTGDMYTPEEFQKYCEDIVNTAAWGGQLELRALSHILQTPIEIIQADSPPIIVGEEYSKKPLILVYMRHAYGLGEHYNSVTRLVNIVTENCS
Summary of the method: (§1)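 The table lists average log2 ratios of fragment over vehicle, from an unpaired t-test on global-median-normalised Spectronaut label-free quantities. Proteins with ≥2 unique peptides were used. Samples were HEK293T lysate (495 µg) treated in triplicate with fragment at 200 µM or vehicle for 3 h, then with Biotin-Ahx-Ub-VS (0.5 µM final) for 1 h, with labelled DUBs NeutrAvidin-enriched and run by diaPASEF LC-MS/MS.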

OTUD7B = molecular target: T2, OTUD7B (UniProt Q6GQQ9)
T2 sequence (whole entry): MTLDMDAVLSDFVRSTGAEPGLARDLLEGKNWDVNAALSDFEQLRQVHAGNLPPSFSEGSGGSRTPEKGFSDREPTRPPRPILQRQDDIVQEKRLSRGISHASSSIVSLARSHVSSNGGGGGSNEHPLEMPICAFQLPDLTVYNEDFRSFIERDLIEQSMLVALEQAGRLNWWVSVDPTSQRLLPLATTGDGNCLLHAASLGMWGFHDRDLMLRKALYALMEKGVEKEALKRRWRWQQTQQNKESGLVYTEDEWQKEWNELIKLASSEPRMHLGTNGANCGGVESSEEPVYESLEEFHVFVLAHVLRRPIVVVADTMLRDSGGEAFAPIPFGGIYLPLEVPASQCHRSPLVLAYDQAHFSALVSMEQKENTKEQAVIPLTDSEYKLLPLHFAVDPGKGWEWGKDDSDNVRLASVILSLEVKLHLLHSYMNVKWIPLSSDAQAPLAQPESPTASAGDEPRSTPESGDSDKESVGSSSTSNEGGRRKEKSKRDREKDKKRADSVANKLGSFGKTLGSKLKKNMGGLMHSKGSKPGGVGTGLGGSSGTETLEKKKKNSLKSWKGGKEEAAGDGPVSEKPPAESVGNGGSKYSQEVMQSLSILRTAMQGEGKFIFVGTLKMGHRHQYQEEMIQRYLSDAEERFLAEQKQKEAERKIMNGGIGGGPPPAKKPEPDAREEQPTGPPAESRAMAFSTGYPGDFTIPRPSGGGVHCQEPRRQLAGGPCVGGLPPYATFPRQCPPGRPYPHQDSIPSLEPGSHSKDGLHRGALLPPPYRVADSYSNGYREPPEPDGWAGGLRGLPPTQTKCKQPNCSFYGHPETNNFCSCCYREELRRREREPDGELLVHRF
Summary of the method: as §1

PRPF8 = PRPF8 (UniProt Q6P2Q9)
Summary of the method: as §1

PSMD7 = molecular target: T3, PSMD7 (UniProt P51665)
T3 sequence (whole entry): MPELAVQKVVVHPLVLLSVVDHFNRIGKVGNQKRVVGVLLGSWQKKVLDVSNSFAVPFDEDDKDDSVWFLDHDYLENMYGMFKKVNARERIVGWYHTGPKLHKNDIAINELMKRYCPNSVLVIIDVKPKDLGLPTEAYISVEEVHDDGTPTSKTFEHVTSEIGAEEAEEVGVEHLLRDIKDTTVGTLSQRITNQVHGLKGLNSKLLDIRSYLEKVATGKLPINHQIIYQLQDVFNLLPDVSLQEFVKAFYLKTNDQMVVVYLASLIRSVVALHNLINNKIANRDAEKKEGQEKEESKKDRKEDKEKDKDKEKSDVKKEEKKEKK
Summary of the method: as §1

UCHL1 = UCHL1 (UniProt P09936)
Chain of UCHL1 (P09936 whole entry, looked up): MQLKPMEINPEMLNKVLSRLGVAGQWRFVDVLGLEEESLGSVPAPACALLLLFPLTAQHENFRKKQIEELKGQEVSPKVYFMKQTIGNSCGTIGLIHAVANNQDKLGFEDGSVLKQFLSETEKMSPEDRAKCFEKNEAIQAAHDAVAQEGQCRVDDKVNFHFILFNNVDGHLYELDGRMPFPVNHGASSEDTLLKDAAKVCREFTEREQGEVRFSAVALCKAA
Summary of the method: as §1

UCHL3 = molecular target: T4, UCHL3 (UniProt P15374)
T4 sequence (whole entry): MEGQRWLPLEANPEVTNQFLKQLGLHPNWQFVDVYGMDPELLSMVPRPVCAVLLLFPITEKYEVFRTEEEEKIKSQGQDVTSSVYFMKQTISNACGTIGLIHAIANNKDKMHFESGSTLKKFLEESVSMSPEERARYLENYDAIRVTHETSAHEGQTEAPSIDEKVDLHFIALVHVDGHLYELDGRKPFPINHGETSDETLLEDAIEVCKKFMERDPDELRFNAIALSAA
Summary of the method: as §1

UCHL5 = molecular target: T5, UCHL5 (UniProt Q9Y5K5)
T5 sequence (whole entry): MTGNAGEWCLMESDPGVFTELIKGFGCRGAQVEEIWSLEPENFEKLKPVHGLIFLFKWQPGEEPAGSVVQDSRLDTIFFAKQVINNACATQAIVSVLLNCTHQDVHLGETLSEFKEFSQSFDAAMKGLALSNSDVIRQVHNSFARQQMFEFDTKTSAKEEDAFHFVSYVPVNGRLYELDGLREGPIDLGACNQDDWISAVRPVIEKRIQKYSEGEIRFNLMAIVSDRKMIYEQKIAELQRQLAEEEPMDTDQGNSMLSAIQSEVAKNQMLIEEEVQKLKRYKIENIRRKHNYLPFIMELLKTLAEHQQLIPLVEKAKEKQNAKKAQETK
Summary of the method: as §1

USP10 = USP10 (UniProt Q14694)
Chain of USP10 (Q14694 whole entry): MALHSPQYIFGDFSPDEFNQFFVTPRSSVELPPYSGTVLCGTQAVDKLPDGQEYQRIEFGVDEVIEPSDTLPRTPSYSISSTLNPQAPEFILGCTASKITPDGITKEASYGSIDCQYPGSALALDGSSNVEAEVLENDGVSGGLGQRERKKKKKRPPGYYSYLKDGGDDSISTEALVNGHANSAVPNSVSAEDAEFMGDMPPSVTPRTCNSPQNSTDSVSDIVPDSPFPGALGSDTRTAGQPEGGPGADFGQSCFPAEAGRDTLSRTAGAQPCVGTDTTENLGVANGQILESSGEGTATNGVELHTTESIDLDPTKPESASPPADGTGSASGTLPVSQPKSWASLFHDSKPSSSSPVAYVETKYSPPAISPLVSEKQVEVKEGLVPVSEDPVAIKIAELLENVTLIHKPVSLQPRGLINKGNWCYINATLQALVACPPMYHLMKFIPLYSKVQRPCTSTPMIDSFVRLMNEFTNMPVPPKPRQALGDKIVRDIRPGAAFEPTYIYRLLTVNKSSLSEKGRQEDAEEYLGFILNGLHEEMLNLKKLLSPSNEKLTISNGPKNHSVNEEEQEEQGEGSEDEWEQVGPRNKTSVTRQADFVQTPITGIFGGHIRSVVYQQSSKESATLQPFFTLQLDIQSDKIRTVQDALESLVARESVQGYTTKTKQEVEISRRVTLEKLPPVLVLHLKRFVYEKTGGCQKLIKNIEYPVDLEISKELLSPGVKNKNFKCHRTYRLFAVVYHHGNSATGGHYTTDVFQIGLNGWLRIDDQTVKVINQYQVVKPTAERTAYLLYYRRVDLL
Summary of the method: as §1

USP15 = molecular target: T6, USP15 (UniProt Q9Y4E8)
T6 sequence (whole entry): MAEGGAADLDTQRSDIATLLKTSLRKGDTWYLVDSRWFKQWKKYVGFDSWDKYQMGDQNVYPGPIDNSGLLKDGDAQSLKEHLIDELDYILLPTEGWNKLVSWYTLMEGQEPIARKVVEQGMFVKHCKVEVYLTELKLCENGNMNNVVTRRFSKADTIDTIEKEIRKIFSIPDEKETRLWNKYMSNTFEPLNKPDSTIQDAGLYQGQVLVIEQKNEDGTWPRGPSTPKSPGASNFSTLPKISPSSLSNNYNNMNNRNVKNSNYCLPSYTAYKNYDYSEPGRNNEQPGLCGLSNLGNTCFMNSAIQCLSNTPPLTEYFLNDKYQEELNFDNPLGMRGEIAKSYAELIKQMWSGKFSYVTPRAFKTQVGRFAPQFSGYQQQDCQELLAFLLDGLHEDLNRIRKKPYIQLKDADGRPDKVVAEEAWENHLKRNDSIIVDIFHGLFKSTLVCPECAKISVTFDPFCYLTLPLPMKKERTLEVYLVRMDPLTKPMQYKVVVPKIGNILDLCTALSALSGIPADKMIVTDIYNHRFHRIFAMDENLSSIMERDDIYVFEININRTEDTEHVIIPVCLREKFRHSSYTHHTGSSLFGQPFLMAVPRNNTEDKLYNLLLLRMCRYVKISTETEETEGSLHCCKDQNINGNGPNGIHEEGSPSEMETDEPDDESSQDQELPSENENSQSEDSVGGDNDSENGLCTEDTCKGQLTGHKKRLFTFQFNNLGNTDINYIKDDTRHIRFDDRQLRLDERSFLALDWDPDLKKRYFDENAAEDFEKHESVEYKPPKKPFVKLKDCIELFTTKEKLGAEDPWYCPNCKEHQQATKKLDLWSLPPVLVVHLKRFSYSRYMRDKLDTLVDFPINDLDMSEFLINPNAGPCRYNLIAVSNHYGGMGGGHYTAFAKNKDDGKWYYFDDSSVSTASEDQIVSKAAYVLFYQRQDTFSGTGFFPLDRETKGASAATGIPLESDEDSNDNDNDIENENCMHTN
Summary of the method: as §1

USP16 = USP16 (UniProt Q9Y5T5)
Chain of USP16 (Q9Y5T5 whole entry, looked up): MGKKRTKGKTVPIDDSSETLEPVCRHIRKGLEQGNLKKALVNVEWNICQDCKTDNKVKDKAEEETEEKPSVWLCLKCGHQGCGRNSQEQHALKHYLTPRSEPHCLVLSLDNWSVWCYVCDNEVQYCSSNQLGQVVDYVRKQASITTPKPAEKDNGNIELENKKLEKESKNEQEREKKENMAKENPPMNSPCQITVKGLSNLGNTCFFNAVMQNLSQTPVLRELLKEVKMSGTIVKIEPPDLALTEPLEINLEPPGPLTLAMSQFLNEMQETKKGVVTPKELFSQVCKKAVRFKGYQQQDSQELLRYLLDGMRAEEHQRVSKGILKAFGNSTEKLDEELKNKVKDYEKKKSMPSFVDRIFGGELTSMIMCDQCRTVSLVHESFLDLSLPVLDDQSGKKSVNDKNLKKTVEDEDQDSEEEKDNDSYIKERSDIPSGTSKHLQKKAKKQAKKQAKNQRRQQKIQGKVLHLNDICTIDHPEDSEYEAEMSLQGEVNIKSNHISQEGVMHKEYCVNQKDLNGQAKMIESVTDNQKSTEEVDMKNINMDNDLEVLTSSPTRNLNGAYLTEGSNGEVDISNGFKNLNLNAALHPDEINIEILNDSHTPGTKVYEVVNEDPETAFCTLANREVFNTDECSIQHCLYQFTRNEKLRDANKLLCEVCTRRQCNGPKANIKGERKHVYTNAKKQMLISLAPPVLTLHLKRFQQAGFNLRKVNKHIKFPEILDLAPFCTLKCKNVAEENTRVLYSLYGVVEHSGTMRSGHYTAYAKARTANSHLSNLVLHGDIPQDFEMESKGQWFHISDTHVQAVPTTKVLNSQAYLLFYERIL
Summary of the method: as §1

Measured: log2 ratio of Biotin-Ahx-Ub-VS probe labelling

Cl.O=C(CCl)N1CCN(Cc2ccccc2)CC1
inactive: OTUD6B -0.117 | OTUD7B -0.1 | PRPF8 -0.0463 | PSMD7 -0.259 | UCHL1 -0.902 | UCHL3 0.47 | UCHL5 -0.282 | USP10 -0.119 | USP15 -0.171 | USP16 -0.587
